Measurements taken from PubChem BioAssay (NCATS).
Inconclusive results are not listed. Calls of active or inactive are those of the source. The call rests on the fitted dose curve; in most records, active means well fitted cell-killing curve with a large enough effect; inconclusive means small, poorly fitted or top-dose-only effect, or effect the other way; inactive means no such curve, though single readings can be large or run the other way.

Assay: Quantitative High-Throughput drug screen in 47 multiple myeloma cell lines against the NCATS MIPE library collection: KMS12BM_JCRB cell viability assay (AID 1918971); further: nearly all actives have a fitted effect of over 35% in size
Details: KMS12BM myeloma viability, CellTiter-Glo ATP, 48 h; series mostly up to 45.8 µM; viability, % of DMSO: at the top concentration
Excerpt: PI: Beverly A. Mock Ph.D.
Laboratory of Cancer Biology and Genetics,
Center for Cancer Research, National Cancer Institute,
National Institute of Health, Bethesda, Maryland
Drug resistance and disease progression are common in multiple myeloma (MM) patients, underscoring the need for new therapeutic combinations. […] We hypothesized that effective combinations would reduce MYC expression and enhance p16 activity. […] These preclinical data identify potentially useful drug combinations for evaluation in drug-resistant MM and reveal potential mechanisms of combined drug sensitivity.
Described herein is the primary MIPE qHTS used to cherrypick compounds. Validated compounds were then further tested for potential synergistic activiy.
[1] Peat TJ, Gaikwad SM, Dubois W, Gyabaah-Kessie N, Zhang S, Gorjifard S, Phyo Z, Andres M, Hughitt VK, Simpson RM, Miller MA, Girvin AT, Taylor A, Williams D, D'Antonio N, Zhang Y, Rajagopalan A, Flietner E, Wilson K, Zhang X, Shinn P, Klumpp-Thomas C, McKnight C, Itkin Z, Chen L, Kazandijian D, Zhang J, Michalowski AM, Simmons JK, Keats J, Thomas CJ, Mock BA. Drug combinations identified by high-throughput screening promote cell cycle transition and upregulate Smad pathways in myeloma. Cancer Lett. 2023 Aug 1;568:216284. doi: 10.1016/j.canlet.2023.216284. Epub 2023 Jun 24. PMID: 37356470; PMCID: PMC10408729.
SEQUENCE No. (e.g., 1, 2, 3, etc.); […] (e.g., Cells, Incubation, Reagent, etc.); VALUE and DESCRIPTION.
1; Cells; 5 uL; white, solid bottom 1536-well Greiner assay plate.
2; Compounds; 23 nL; Kalypsis pin tool (Wako USA) equipped with a 1536-well pin head to transfer to the assay plates.
3; Incubation; 48 hours; 37C incubation.
4; Reagent;5uL; CellTiter Glo (Promega).
5; Detector; 425V; Luminescence; Viewlux PerkinElmer.
NOTES (numbers refer to Sequence numbers above)
1. The cell-based screening methods employed in this study were like those previously published. Briefly, the corresponding myeloma cell lines were screened in 1,536-well plates with 500 cells, 5-uL per well for inhibition of cell viability (assessed by measuring ATP levels with CellTiterGlo).
2. NCATS MIPE 4.0 library of approved and investigational drugs were added using the Kalypsis pin tool. Wells treated with DMSO only for 100% viability and media only wells for 0% viability were used as controls.
3. The assay plates were covered and incubated for 48 hours in a 37C, 5% CO2 incubator with controlled humidity.
4. After 48 hours, CellTilter-GloTM luminescent substrate mix (Promega) reagent was added to the assay plate and plates we incubated for 5 min at room temperature.
5. Signal was measured as median relative luminescence units on a ViewLux (PerkinElmer) multiplate reader.
[1] Heske CM, Davis MI, Baumgart JT, Wilson K, Gormally MV, Chen L, Zhang X, Ceribelli M, Duveau DY, Guha R, Ferrer M, Arnaldez FI, Ji J, Tran HL, Zhang Y, Mendoza A, Helman LJ, Thomas CJ. Matrix Screen Identifies Synergistic Combination of PARP Inhibitors and Nicotinamide Phosphoribosyltransferase (NAMPT) Inhibitors in Ewing Sarcoma. Clin Cancer Res. 2017 Dec 1;23(23):7301-7311. doi: 10.1158/1078-0432.CCR-17-1121. Epub 2017 Sep 12. PMID: 28899971; PMCID: PMC6636827.
Potency means the concentration at half of the fitted maximal effect.

Row | Compound | Potency | viability, % of DMSO
1 | CNS(=O)(=O)CCc1ccc2[nH]cc(C3CCN(C)CC3)c2c1 | 2.64 µM (active) | –
2 | CCCc1nc(C)c2c(=O)[nH]c(-c3cc(S(=O)(=O)N4CCN(CC)CC4)ccc3OCC)nn12 | 5.26 µM (active) | –
3 | CCc1c2c(nc3ccc(OC(=O)N4CCC(N5CCCCC5)CC4)cc13)-c1cc3c(c(=O)n1C2)COC(=O)[C@]3(O)CC | 0.264 µM (active) | –
4 | COc1ccccc1OCC(O)COC(N)=O (stereo not given) | – | 129% (inactive)
5 | CC1(C)[C@H](C(=O)O)N2C(=O)C[C@H]2S1(=O)=O | – | 125% (inactive)
6 | COc1ncnc(NS(=O)(=O)c2ccc(N)cc2)c1OC | – | 139% (inactive)
7 | CN(C)CCc1c[nH]c2ccc(C[C@H]3COC(=O)N3)cc12 | – | 154% (inactive)
8 | CC(C)OC(=O)OCOP(=O)(CO[C@H](C)Cn1cnc2c(N)ncnc21)OCOC(=O)OC(C)C | 7.43 µM (active) | –
9 | CC(C)C[C@H](NC(=O)[C@H](CCc1ccccc1)NC(=O)CN1CCOCC1)C(=O)N[C@@H](Cc1ccccc1)C(=O)N[C@@H](CC(C)C)C(=O)[C@@]1(C)CO1 | 0.0053 µM (active) | –
10 | CCC(=O)O[C@]1(C(=O)SCF)[C@H](C)C[C@H]2[C@@H]3C[C@H](F)C4=CC(=O)C=C[C@]4(C)[C@@]3(F)[C@@H](O)C[C@@]21C | – | 116% (inactive)
11 | CC(C)(C)NC(=O)[C@H]1CC[C@H]2[C@@H]3CC[C@H]4NC(=O)C=C[C@]4(C)[C@H]3CC[C@]12C | – | 143% (inactive)
12 | CC(C)(Sc1cc(C(C)(C)C)c(O)c(C(C)(C)C)c1)Sc1cc(C(C)(C)C)c(O)c(C(C)(C)C)c1 | – | 158% (inactive)
13 | CNC1CCCN(c2c(F)cc3c(=O)c(C(=O)O)cn(C4CC4)c3c2OC)C1 (stereo not given) | – | 112% (inactive)
14 | Cc1cccc(Nc2ccncc2S(=O)(=O)NC(=O)NC(C)C)c1 | 16.6 µM (active) | –
15 | O=C(N[C@H](CO)[C@H](O)c1ccc([N+](=O)[O-])cc1)C(Cl)Cl | – | 147% (inactive)
16 | CS(=O)(=O)c1ccc([C@@H](O)[C@@H](CO)NC(=O)C(Cl)Cl)cc1 | – | 110% (inactive)
17 | CCCCc1oc2ccc(NS(C)(=O)=O)cc2c1C(=O)c1ccc(OCCCN(CCCC)CCCC)cc1 | 14.8 µM (active) | –
18 | CNCC[C@H](Oc1cccc2ccccc12)c1cccs1 | 18.7 µM (active) | –
19 | C[C@@H](NCCCc1cccc(C(F)(F)F)c1)c1cccc2ccccc12 | – | 133% (inactive)
20 | CC(C)OC(=O)C(C(=O)OC(C)C)=C1SC=CS1 | 14.8 µM (active) | –

Row | Compound | Potency | viability, % of DMSO
21 | CCOCC(O)COc1ccc(NC(=O)CC[S+](C)C)cc1 (stereo not given) | – | 113% (inactive)
22 | COc1cc(NCc2ccc3nc(N)nc(N)c3c2C)cc(OC)c1OC | 13.2 µM (active) | –
23 | CN1CCCC(n2nc(Cc3ccc(Cl)cc3)c3ccccc3c2=O)CC1 (stereo not given) | 4.18 µM (active) | –
24 | CCCc1cc(C(N)=S)ccn1 | – | 134% (inactive)
25 | CCn1cc(C(=O)O)c(=O)c2cc(F)c(N3CCN(C)CC3)cc21 | 2.64 µM (active) | –
26 | Nc1nc(=S)c2[nH]cnc2[nH]1 | 5.9 µM (active) | –
27 | COc1cc2ncnc(Nc3cccc(Cl)c3)c2cc1OC | 26.4 µM (active) | –
28 | COC(=O)Nc1nc2ccc(Sc3ccccc3)cc2[nH]1 | 2.35 µM (active) | –
29 | COc1cccc(N(C)C(=S)Oc2ccc3c(c2)CCCC3)n1 | – | 117% (inactive)
30 | CC[C@H](NC(C)C)[C@H](O)c1ccc(O)c2[nH]c(=O)ccc12 | 0.0235 µM (active) | –
31 | Nc1nc(N)nc(-c2cc(Cl)ccc2Cl)n1 | – | 106% (inactive)
32 | CC(=O)Oc1ccccc1C(=O)Nc1ncc([N+](=O)[O-])s1 | 24.1 µM (active) | –
33 | NC(=O)c1ccc2[nH]ccc2c1 | – | 154% (inactive)
34 | O=C(O)c1ccc(-n2nc(-c3ccccc3O)nc2-c2ccccc2O)cc1 | 20.9 µM (active) | –
35 | COc1ccc(C(=O)CC(=O)c2ccc(C(C)(C)C)cc2)cc1 | 2.35 µM (active) | –
36 | CCCCOc1ccc(CC(=O)NO)cc1 | 20.9 µM (active) | –
37 | O[C@@H](CNC[C@H](O)[C@H]1CCc2cc(F)ccc2O1)[C@@H]1CCc2cc(F)ccc2O1 | 23.5 µM (active) | –
38 | COC(=O)Nc1nc2ccc(C(=O)c3ccccc3)cc2[nH]1 | 1.48 µM (active) | –
39 | CCCCS(=N)(=O)CCC(N)C(=O)O (stereo not given) | – | 144% (inactive)
40 | CC(C)Cn1cnc2c(N)nc3ccccc3c21 | 14.8 µM (active) | –
